# Source: PubChem
# ELG1 genotox: qHTS screen for small molecules that induce genotoxicity in human embryonic kidney (HEK293T) cells expressing luciferase-tagged ELG1; HEK293T ELG1-luciferase reporter, luminescence, 16 h; Potency, µM (highest dose often 46 µM), for the others: at the highest dose activity change, positive = activation, usual class: activators; 1.3% of 330,000 active; also: % of control where 0% means no effect; nearly all actives have a fitted effect of over 60% in size
#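 Luminescence read-out: rising ELG1-luciferase signal, reflecting elevated ELG1 protein under genetic stress, flags genotoxic compounds. Cells were treated for 16 hr at 37 °C before ONE-Glo detection.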
# FLuc counter: qHTS profiling assay for firefly luciferase inhibitor/activator using purifed enzyme and Km concentrations of substrates (counterscreen for miR-21 project); Luciferin 4-monooxygenase (Photinus pyralis), P08659; purified FLuc, Km substrates, luminescence inhibition; Potency, µM (series often up to 57.5 µM), for the others: at the top dose activity change, negative = inhibition, usual class: inhibitors; 6.9% of 360,000 active; AID 588342, 2011;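 also: plate controls were vehicle for no effect and reference inhibitor for full effect; nearly all actives have a fitted effect of over 55% in size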
# Target sequence (P08659 whole entry, looked up): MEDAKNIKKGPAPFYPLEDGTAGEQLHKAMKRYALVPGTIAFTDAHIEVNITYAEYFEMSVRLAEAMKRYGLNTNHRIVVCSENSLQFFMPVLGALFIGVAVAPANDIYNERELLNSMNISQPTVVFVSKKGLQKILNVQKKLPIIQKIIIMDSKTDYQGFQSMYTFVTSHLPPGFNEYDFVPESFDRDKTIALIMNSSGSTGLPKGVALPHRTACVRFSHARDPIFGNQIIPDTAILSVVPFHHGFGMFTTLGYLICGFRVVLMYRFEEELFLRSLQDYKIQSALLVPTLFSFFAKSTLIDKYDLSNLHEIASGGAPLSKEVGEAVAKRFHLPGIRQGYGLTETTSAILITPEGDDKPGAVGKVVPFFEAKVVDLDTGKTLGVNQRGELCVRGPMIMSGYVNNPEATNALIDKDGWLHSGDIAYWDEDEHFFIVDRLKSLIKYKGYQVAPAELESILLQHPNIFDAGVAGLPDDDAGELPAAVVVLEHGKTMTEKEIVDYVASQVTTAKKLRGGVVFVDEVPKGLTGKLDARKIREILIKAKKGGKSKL
#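 Biochemical qHTS of compounds, final roughly 60 µM downward over six points, against 10 nM purified firefly luciferase using Km concentrations of substrates (10 uM D-luciferin, 10 uM ATP) in Tris acetate pH 7.5 buffer; luminescence output.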
# ELG1 repair inh: qHTS screen for small molecules that inhibit ELG1-dependent DNA repair in human embryonic kidney (HEK293T) cells expressing luciferase-tagged ELG1. AID 504467, 2011. HEK293T ELG1-luciferase reporter, luminescence, 16 h; DNA damage induced by 5-fluorouridine. 2.3% of 330,000 active. Potency, µM (top dose mostly 46.1 µM), for the others: at the highest dose activity change, negative = inhibition, actives largely listed as inhibitors; also: % is scaled to controls: 0 for no effect and ±100 for the full control effect; nearly all actives have a fitted effect of over 55% in size
#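 DMSO vehicle served as the neutral condition. Each well held 2,000 cells given 5-fluorouridine plus compound; after 16 hr at 37 °C/5% CO2, ONE-Glo was added and luciferase measured 30 min later.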
# NPC1 promoter act: qHTS Assay for NPC1 Promoter Activators; Huh7 NPC1 promoter luciferase reporter, 24 h; Potency, µM (doses to about 9.22 µM), for the others: at the highest dose activation, most hits filed as activators; 2.4% of 320,000 active; AID 485313, 2010; also: % of control where 0% means no effect; nearly all actives have a fitted effect of over 60% in size
#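 Compounds in DMSO were transferred onto Huh7 NPC1-luciferase reporter cells pre-incubated 2 h; after 24 h at 37 °C, Amplite reagent was dispensed and luminescence recorded 10 min later.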
# SMN2 splice enh: qHTS Assay for Enhancers of SMN2 Splice Variant Expression; HEK293 SMN2-luciferase splicing reporter, luminescence, 30-36 h; Potency, µM (doses to about 46.1 µM), without a hit: at the top dose activity change, positive = activation, actives largely listed as activators; 2.8% of 210,000 active; also: % of control where 0% means no effect; nearly all actives have a fitted effect of over 55% in size
#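 HEK293 cells carry an SMN2 […]–luciferase reporter in which exon 7 inclusion puts luciferase in frame. Cells were plated 10-12 h before compound addition, then incubated 30-36 h at 37C. ONE-Glo luminescence was read; sodium butyrate at 4.5 mM final served as control.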
# Rab9 prom act: qHTS Assay for Rab9 Promoter Activators; Huh7 Rab9 promoter-luciferase reporter, luminescence, 24 h; Potency, µM (highest dose often 9.22 µM), for inactives: at the highest dose activation, negative = inhibition, usual class: activators; 2.8% of 320,000 active; AID 485297, 2010; also: % of control where 0% means no effect; nearly all actives have a fitted effect of over 60% in size
#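 Huh7 cells stably carrying a Rab9 promoter-luciferase reporter, 1500 cells per well in OP-MEM I with 10% FBS, treated with compound 24 hours at 37C. Luciferase activity read by luminescence after 10 minutes with Amplite reagent.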
# ELG1 FLuc counter: qHTS screen for small molecules that inhibit ELG1-dependent DNA repair: Hit Confirmation in Cell-Based Luciferin Assay | shares compounds with ELG1 repair inh | cell-free firefly luciferase luminescence counter-screen, ViewLux | Potency, µM (doses to about 46.1 µM), inactives show at the top dose activity change, negative = inhibition, usual class: inhibitors | 3% of 350 active; also: % is scaled to controls: 0 for no effect and ±100 for the full control effect
# ELG1 Luc conf: HTS assay for small molecules that inhibit ELG1-dependent DNA repair in human embryonic kidney (HEK293T) cells expressing luciferase-tagged ELG1: Hit Confirmation; 68% of 670 active; Potency, µM (titrated, usually from 46.1 µM), for the others: at the highest dose activity change, negative = inhibition, hits mostly inhibitors; HEK293T ELG1-luciferase levels, luminescence; cells co-treated with 5-fluorouridine; shares compounds with ELG1 repair inh; also: % is scaled to controls: 0 for no effect and ±100 for the full control effect; nearly all actives have a fitted effect of over 55% in size
# ELG1-Luc MMS: inhibits ELG1-dependent repair under MMS stimulation in HEK293T cells; HEK293T luciferase-tagged ELG1 level, MMS stimulated; shares compounds with ELG1 repair inh; AID 624249; Potency, µM (doses to about 46.1 µM), for the others: top-dose activity change, negative = inhibition, usual class: inhibitors; 53% of 670 active; also: % is scaled to controls: 0 for no effect and ±100 for the full control effect; nearly all actives have a fitted effect of over 60% in size
# ELG1 5-FU: qHTS screen for small molecules that inhibit ELG1-dependent DNA repair: Hit Confirmation with 5FU Viability | Potency, µM (series often up to 46.1 µM), without a hit: at the highest dose activity change, negative = viability loss, actives largely listed as cytotoxic | shares compounds with ELG1 repair inh | 670 tested, under 10 active | cell viability with 5-FU, ELG1-dependent repair;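 also: ELG1-luc HEK293T cells cotreated with 5-fluorouridine at 10 µM final; viability measured 16 h after compound addition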
# ELG1 MMS viab: qHTS screen for small molecules that inhibit ELG1-dependent DNA repair: Hit Confirmation with MMS Viability. Potency, µM (top dose mostly 46.1 µM), inactives show at the top dose activity change, negative = viability loss, hits mostly cytotoxic. 33% of 670 active. AID 624251, 2012. shares compounds with ELG1 repair inh. Cell viability with MMS, ELG1-dependent DNA repair;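 also: ELG1-luc HEK293T cells co-treated with 10 µM MMS; viability read 16 h after compound addition; % is scaled to controls: 0 for no effect and ±100 for the full control effect; nearly all actives have a fitted effect of over 60% in size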
# Cell viab unstim: qHTS screen for small molecules that inhibit ELG1-dependent DNA repair: Hit Confirmation with Unstimulated Viability Assay. shares compounds with ELG1 repair inh. cell viability counter-screen, unstimulated, luminescence. Potency, µM (series often up to 45.9 µM), for inactives: at the top dose activity change, negative = loss of viability, usual class: cytotoxic. 8% of 900 active. AID 624252, 2012;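 also: compound exposure lasted 16 hours before reading; % is scaled to controls: 0 for no effect and ±100 for the full control effect; nearly all actives have a fitted effect of over 55% in size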
# FLuc enzyme: qHTS screen for small molecules that inhibit ELG1-dependent DNA repair: Hit Confirmation in Biochemical Luciferin Assay; shares compounds with ELG1 repair inh; purified firefly luciferase, luminescence counter-screen; Potency, µM (titrated, usually from 57.5 µM), inactives show top-dose activity, negative = inhibition, most hits filed as inhibitors; 10% of 350 active; AID 624253, 2012; also: % is scaled to controls: 0 for no effect and ±100 for the full control effect
# * = called active by the depositor; ? = inconclusive; · = not tested or not shown; [ ] = dose if it differs, or a comment. A selection: hits, their analogues and other compounds. The true share with any hit is near 9.2%. Calls follow the shape of the dose curve; as a rule, active = well fitted curve in the direction sought with a large enough effect; inconclusive = small, poorly fitted or top-dose-only effect, or another doubt; inactive = no such curve, though single readings can be large; an effect the other way counts as inactive or inconclusive. Potency is read from the fitted curve at half-maximal effect.
SMILES,ELG1 genotox,FLuc counter,ELG1 repair inh,NPC1 promoter act,SMN2 splice enh,Rab9 prom act,Cell viab unstim,others
COc1cc(-c2cc(C(=O)Nc3ccc(S(=O)(=O)NCc4ccco4)cc3)c3ccccc3n2)cc(OC)c1OC,-6%,2%,2.6µM*,-5%,·,-6%,-18%,ELG1 Luc conf=2µM*;ELG1-Luc MMS=4µM*;ELG1 5-FU=?;ELG1 MMS viab=-2%
C=CCn1c(SCC(=O)N2CC(=O)Nc3ccccc32)nc2scc(-c3ccccc3)c2c1=O,-3%,4%,1.6µM*,-3%,2%,0%,?,ELG1 Luc conf=22µM*;ELG1-Luc MMS=-7%;ELG1 5-FU=7%;ELG1 MMS viab=-7%
COc1cccc(/C=C/C(=O)OCC(=O)c2ccccc2)c1OC,?,·,?,·,·,·,-3%,
Cc1ccc(CN2CCCn3nc(C(=O)NCCC(C)C)cc3C2=O)cc1,·,-4%,·,·,·,·,·,
Cc1cc(C)cc(NC(=O)N2CCCC2C(=O)Nc2ccc(-n3cnnn3)cc2)c1 (centres undefined),-1%,0%,?,0%,9%,1%,2%,ELG1 Luc conf=?;ELG1-Luc MMS=-8%;ELG1 5-FU=?;ELG1 MMS viab=-1%
Cc1c(C(=O)Nc2ccc(F)cc2)oc2ccc(S(=O)(=O)N3CCC4(CC3)OCCO4)cc12,-15%,3%,12µM*,0%,-47%,-7%,?,ELG1 FLuc counter=?;ELG1 Luc conf=7.1µM*;ELG1-Luc MMS=22µM*;ELG1 5-FU=?;ELG1 MMS viab=25µM*;FLuc enzyme=-3%
CNc1ccc(/C=C2\C=Cc3ccccc32)cc1,·,·,·,·,·,·,-5%,ELG1 FLuc counter=58%;FLuc enzyme=0.73µM*
O=C(CC1(O)C(=O)N(CCc2ccccc2)c2ccc(Br)cc21)c1ccc(F)cc1 (centres undefined),·,-6%,·,·,-19%,·,·,
CC1CN(S(=O)(=O)c2ccc(C(=O)NCCCn3ccnc3)cc2)CC(C)O1 (centres undefined),-18%,1%,0.73µM*,1%,-50%,-2%,?,ELG1 FLuc counter=?;ELG1 Luc conf=5%;ELG1-Luc MMS=0.028µM*;ELG1 5-FU=-3%;ELG1 MMS viab=0.032µM*;FLuc enzyme=-7%
COc1cccc(/C=N/NC(=O)c2cccc3ccccc23)c1,-6%,-11%,-12%,10%,·,-2%,·,
Cc1c(C(=O)N2CCN(S(=O)(=O)c3ccc(F)cc3)CC2)oc2ccccc12,-9%,2%,-14%,-1%,·,-1%,·,
CCOCCCNC(=O)c1ccc2nc(-c3ccc(OC)c(OC)c3)c(-c3ccc(OC)c(OC)c3)nc2c1,-7%,-1%,1.5µM*,-5%,·,-1%,?,ELG1 Luc conf=0.44µM*;ELG1-Luc MMS=?;ELG1 5-FU=?;ELG1 MMS viab=?
CC(OC(=O)CCC(=O)c1cccs1)C(=O)NC1CCCCC1C (centres undefined),0%,·,16%,0%,·,-7%,·,
CCOC(=O)Cn1c(=NC(=O)C(C)C)sc2c(C)cc(C)cc21,-6%,?,3.3µM*,7%,·,-1%,?,ELG1 Luc conf=14µM*;ELG1-Luc MMS=-3%;ELG1 5-FU=8%;ELG1 MMS viab=?
COc1ccc(S(=O)(=O)N2CCOCC2)cc1NC(=O)c1cccc2c(=O)c(C)c(-c3ccccc3)oc12,-6%,-1%,4.1µM*,-5%,·,-2%,-18%,ELG1 Luc conf=4.4µM*;ELG1-Luc MMS=-3%;ELG1 5-FU=13%;ELG1 MMS viab=6%
COc1ccccc1N(CC(O)CN1C(C)CCCC1C)S(=O)(=O)c1ccccc1 (centres undefined),10%,0%,-1%,-4%,·,0%,·,
Cc1ccc(C2CC(C(F)(F)F)n3ncc(C(=O)NCc4ccco4)c3N2)cc1 (centres undefined),0%,0%,-20%,-4%,3%,-2%,7%,ELG1 FLuc counter=5%;ELG1 Luc conf=28µM*;ELG1-Luc MMS=-11%;ELG1 5-FU=?;ELG1 MMS viab=5%;FLuc enzyme=-8%
N#Cc1ccccc1Cn1c(=O)n(-c2cccc(C(F)(F)F)c2)c(=O)c2sccc21,·,-2%,·,·,-1%,·,·,
CC(=O)Nc1ccc(/C=C/c2sc3ccccc3[n+]2CCCCI)cc1,·,·,·,·,·,·,-18%,
O=C(Nc1cc(Cl)ccc1Cl)c1ccc(OC(=O)c2ccco2)cc1,15%,-3%,25%,0%,-38%,5%,4%,ELG1 FLuc counter=41%;FLuc enzyme=5%
Cc1nn(-c2ccccc2)c(-n2cccc2)c1C(=O)NCCCN1CCN(c2ccccc2F)CC1,·,-9%,·,·,-14%,·,·,
COc1ccc(C)cc1NC(=O)CSc1nc2ccccc2nc1N1CC(C)OC(C)C1 (centres undefined),-5%,2%,?,-3%,·,1%,·,
CCOc1ccc(-c2[nH]ncc2-c2ccc(OC)c(OC)c2)c(O)c1,-26%,1%,2.3µM*,-33%,-12%,-15%,?,ELG1 Luc conf=13µM*;ELG1-Luc MMS=?;ELG1 5-FU=-4%;ELG1 MMS viab=?
COc1ccc(-c2onc(C)c2C)cc1S(=O)(=O)N1c2ccccc2CC1C (centres undefined),·,-1%,·,·,·,·,·,
CCc1ccc(CNC(=O)c2ccc(NC(=O)N3CC(C)Sc4ccccc43)cc2)cc1 (centres undefined),·,2%,·,·,2%,·,·,
COc1ccc(CCN(Cc2cccs2)S(=O)(=O)c2ccc(S(=O)(=O)N3CCCCCC3)cc2)cc1OC,-1%,2%,2.9µM*,-4%,-22%,-2%,-17%,ELG1 Luc conf=?;ELG1-Luc MMS=4.4µM*;ELG1 5-FU=-10%;ELG1 MMS viab=7.1µM*
Cc1ccc(CCNC(=O)c2ccc3c(c2)N(Cc2ccccc2F)C(=O)c2ccccc2S3=O)cc1 (centres undefined),·,-2%,·,·,7%,·,·,
